Results from PubChem BioAssay (NCATS).
“And” between values parts separate entries of the source, which are not always exact repeats. Equal entries are not always repeated. Inconclusive results are not listed. Values without a mark were called inactive. The source made the active and inactive calls. Calls come from the whole dose curve; as a rule, active = well fitted inhibition curve with a large enough effect in the repeat runs; inconclusive = weak or mixed curves; inactive = flat fitted curve, though single readings scatter.

The compounds below were run against Cytochrome P450 2D6 (Homo sapiens) (UniProt P10635) (assay: Cytochrome P450 family 2 subfamily D member 6 (CYP2D6) small molecule antagonists: luciferase biochemical (cell-free) qHTS assay (AID 1645840; note: nearly all actives have a fitted effect of over 55% in size)). Settings: P450-Glo CYP2D6 enzyme, luciferin luminescence, 1 h; series mostly up to 57.4 µM; activity change, negative = inhibition: at the top concentration.
Summary of the method: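 P450-Glo luminescent screen: recombinant CYP2D6 enzyme–proluciferin substrate mix preincubated with compound 10 min at room temperature, then NADPH regeneration added for 1 h at room temperature. Detection reagent added for 20 min; luciferin light read as relative luminescence units.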
% is set by controls: 0 for no effect and ±100 for the full control effect; potency is the fitted concentration of half-maximal effect.

Cytochrome P450 2D6 (Homo sapiens), sequence (P10635 whole entry, looked up): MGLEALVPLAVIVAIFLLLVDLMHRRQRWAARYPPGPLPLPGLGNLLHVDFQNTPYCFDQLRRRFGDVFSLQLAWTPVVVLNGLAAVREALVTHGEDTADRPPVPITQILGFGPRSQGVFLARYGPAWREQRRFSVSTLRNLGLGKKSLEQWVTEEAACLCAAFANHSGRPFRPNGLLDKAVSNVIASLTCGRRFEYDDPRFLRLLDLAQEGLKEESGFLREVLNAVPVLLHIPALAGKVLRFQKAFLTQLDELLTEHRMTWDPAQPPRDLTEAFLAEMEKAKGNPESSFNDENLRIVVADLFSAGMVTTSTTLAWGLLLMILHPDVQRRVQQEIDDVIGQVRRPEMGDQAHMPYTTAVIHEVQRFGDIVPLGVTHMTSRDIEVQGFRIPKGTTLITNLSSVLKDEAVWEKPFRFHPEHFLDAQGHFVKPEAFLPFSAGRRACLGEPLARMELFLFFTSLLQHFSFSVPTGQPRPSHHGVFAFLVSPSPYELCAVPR

Row | SMILES | activity change, negative = inhibition | Potency
1 | CC(=O)Oc1ccc(C)cc1 | -12.8% | 
2 | COc1ccc(CN(CCN(C)C)c2ncccn2)cc1 |  | 0.49 µM (active)
3 | O=C(O)CCNC(=O)c1ccccc1 | 4.95% | 
4 | Cc1cccc(C)c1NC(=O)c1ccccc1C(=O)O | 0.165% | 
5 | Cc1ncc(CO)c(C=O)c1O | -1.85% | 
6 | CN(C)C(=O)Nc1ccc(Cl)c(Cl)c1 | 0.465% | 
7 | CCN(CC)CCNc1ccc(CO)c2sc3ccccc3c(=O)c12 |  | 4.36 µM (active)
8 | COc1ccc(/C=N/NC(=O)c2ccncc2)cc1OC |  | 21.9 µM (active)
9 | CC(=O)Nc1ccc(OCC(O)CNC(C)C)cc1 (stereo unspecified) | 4.95% | 
10 | O=S(=O)(O)c1ccc(O)cc1 | 0.22% | 
11 | COP(=O)(OC)OC(c1ccc(Cl)cc1)P(=O)(OC)OC (stereo unspecified) | -0.0228% | 
12 | CCCCCCCCCCCCCC(=O)OC(C)C | 9.5% | 
13 | Cc1cc(-c2ccccc2)nnc1NCCN1CCOCC1 |  | 4.9 µM (active)
14 | Cc1ccc(S(=O)(=O)NC(=O)NC2CCCC2)cc1 | 2.63% | 
15 | CCC(C(=O)OCCOCCN(CC)CC)c1ccccc1 (stereo unspecified) |  | 11 µM (active)
16 | CC(C)Cn1cnc2c1c(=O)n(C)c(=O)n2C | -3.42% | 
17 | CC(=O)N[C@@H](CCC(=O)O)C(=O)O | 4.92% | 
18 | Oc1c(Cl)cc(Cl)c(Cl)c1Cc1c(O)c(Cl)cc(Cl)c1Cl |  | 13.8 µM (active)

Row | SMILES | activity change, negative = inhibition | Potency
19 | OC(C#CCN1CCCC1)(c1ccccc1)c1ccccc1 |  | 12.3 µM (active)
20 | N#CCC(=O)NN | 0.973% | 
21 | CC(C)NCC(O)c1ccc2ccccc2c1 (stereo unspecified) |  | 3.47 µM (active)
22 | CCCCNC(=O)NS(=O)(=O)c1ccc(N)cc1 | 13.9% | 
23 | O=c1[nH]c(=O)n([C@H]2C[C@H](O)[C@@H](CO)O2)cc1F | 11.4% | 
24 | Nc1ccc(S(=O)(=O)NCc2ccccc2)cc1 | 3.3% | 
25 | Cc1ccc2c(Br)cc(Br)c(O)c2n1 | 12.4% | 
26 | O=C(O)Cc1csc(-c2ccc(Cl)cc2)n1 | -1.1% | 
27 | CCCCN1C[C@H](O)[C@@H](O)[C@H](O)[C@H]1CO | 9.58% | 
28 | CC(C)(C)CC(C)(C)c1ccc(O)c(-n2nc3ccccc3n2)c1 |  | inactive
29 | CCCCCCCCNC(C)C(O)c1ccc(SC(C)C)cc1 (stereo unspecified) |  | 1.38 µM (active) and 8.49 µM (active)
30 | Cc1c(-c2ccccc2)oc2c(C(=O)OCCN3CCCCC3)cccc2c1=O |  | 3.89 µM (active)
31 | COc1cc(C(=O)N2CCCCCCC2)cc(OC)c1OC | -0.371% | 
32 | CC(=O)NCCCCCC(=O)O | 12.1% | 
33 | Cc1cc(NS(=O)(=O)c2ccc(N)cc2)nc(C)n1 |  | inactive
34 | COc1cc(C)nc(-n2nc(C)cc2OC)n1 | 10.9% | 
35 | CC(=O)Nc1ccc(CC(=O)O)cc1 | 5.93% | 
36 | C#C[C@]1(O)CC[C@H]2[C@@H]3CCc4cc(OC)ccc4[C@H]3CC[C@@]21C | -6.77% | 
